# Assay results from PubChem BioAssay (EPA / NIEHS).
# Results filed as inconclusive are left out. Calls of active or inactive are those of the source. How the source made its calls, unless noted: active means hit-call score of the fitted dose curve at least 0.9, where 1 is the maximum; inactive means score below 0.9.
# How the values were obtained:
# [1] = CCTE_Harrill_HTTr_Viability_MCF7: CCTE's 6-hour Cell Viability Assessment for the High-Throughput Transcriptomics (HTTr) Platform, in MCF-7 cells cultured in DMEM + 10% fetal bovine serum, Harrill Lab (AID 2284010)
# How it was run: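 Eight-point concentration series, six-hour exposure. Propidium iodide exclusion imaged to assess membrane integrity as a cytotoxicity readout; bidirectional fitting was done with DMSO as negative control and activity baseline.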
# [2] = CCTE_Harrill_HTTr_Apoptosis_MCF7: CCTE's 6-hour Apoptosis Assessment for the High-Throughput Transcriptomics (HTTr) Platform, in MCF-7 cells cultured in DMEM + 10% fetal bovine serum, Harrill Lab (AID 2284011)
# How it was run: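 MCF-7 cells in DMEM + 10% FBS exposed 6 h to chemicals over an eight-point dilution series. Caspase-3/7 activation imaged by high-content CellEvent Green staining; fitted bidirectionally versus DMSO.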
# [3] = CCTE_Shafer_MEA_dev_per_burst_spike_percent: CCTE's Neural Network Formation Assay for Percent of Spikes in a Burst, Shafer Lab (AID 2284032);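 further: fitted as a decrease in burst spike percentage below DMSO baseline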
# How it was run: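 Value is trapezoidal AUC over recordings on days 5, 7, 9 and 12 of the well-mean fraction of spikes falling in single-electrode bursts; rat cortical cultures exposed continuously from plating, treatment renewed DIV 5 and 9, fitted downward against DMSO.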
# [4] = CCTE_Shafer_MEA_dev_active_electrodes_number: CCTE's Neural Network Formation Assay for Number of Active Electrodes, Shafer Lab (AID 2284040; active means hit-call score of the fitted dose curve at least 0.9, where 1 is the maximum;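 further: potency for loss of active electrodes versus DMSO so lower counts are hits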)
# How it was run: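 Developing rat cortical networks on MEAs, exposed DIV 0–12. Value is the AUC of active-electrode counts (≥5 spikes/min) from days 5, 7, 9, 12, relative to DMSO.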
# [5] = CCTE_Shafer_MEA_dev_per_burst_interspike_interval: CCTE's Neural Network Formation Assay for Burst Interspike Interval, Shafer Lab (AID 2284044);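 further: potency for a decrease of within-burst interspike interval below DMSO level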
# How it was run: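 Primary rat cortical neurons on 48-well MEA plates, exposed from day 0 through day 12, treatment renewed at DIV 5 and 9. Within-burst interspike interval recorded days 5, 7, 9, 12, well-averaged, summarised as AUC; negative fit versus DMSO.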
# [6] = CCTE_Shafer_MEA_dev_burst_duration_mean: CCTE's Neural Network Formation Assay for Mean Burst Duration, Shafer Lab (AID 2284045);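 further: curve fitted for loss meaning shorter burst duration than DMSO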
# How it was run: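 Mean single-electrode burst duration (first to last spike), averaged over bursting electrodes per well, then integrated as area-under-curve across recordings at days 5, 7, 9 and 12. Rat cortical cultures on MEAs, compound present from plating, refreshed at feeds.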
# [7] = CCTE_Shafer_MEA_dev_interburst_interval_mean: CCTE's Neural Network Formation Assay for Mean Interburst Interval, Shafer Lab (AID 2284046);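 further: well-mean interburst interval of bursting electrodes as AUC over four recording days; curve fitted for decrease in interburst interval relative to DMSO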
# How it was run: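 Recordings on days 5, 7, 9 and 12 give well-mean interburst interval across actively bursting electrodes, summarized as area under the curve. Cultures: rat cortical neurons, continuous exposure from day 0, compound renewed at feeds; decrease analyzed versus DMSO.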
# [8] = CCTE_Shafer_MEA_dev_inter_network_spike_interval_mean: CCTE's Neural Network Formation Assay for Mean Inter-network Spike Interval, Shafer Lab (AID 2284047)
# How it was run: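 Primary rat cortical neurons on 16-electrode MEA wells, exposed from plating day 0 through DIV 12, compound renewed at DIV 5 and 9 media changes. Mean interval between network-spike peaks recorded DIV 5, 7, 9, 12; collapsed as trapezoidal AUC, fitted downward versus DMSO.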
# [9] = CCTE_Shafer_MEA_dev_network_spike_number: CCTE's Neural Network Formation Assay for Number of Network Spikes, Shafer Lab (AID 2284048);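 further: synchronized bursts across electrodes counted on days 5 7 9 12 and integrated as AUC; fit as a loss of signal meaning fewer network spikes than DMSO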
# How it was run: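 Number of network spikes (coordinated firing across electrodes) recorded on days 5, 7, 9 and 12 and summarised as area under the curve. Rat cortical cultures on MEA, continuous compound exposure with full medium/treatment exchange at DIV 5 and 9.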
# [10] = CCTE_Shafer_MEA_dev_network_spike_peak: CCTE's Neural Network Formation Assay for Mean Number of Electrodes in Network Spike, Shafer Lab (AID 2284049);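 further: fitted for loss of signal meaning fewer electrodes in network spikes than DMSO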
# How it was run: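 Rat cortical primary culture, 1.5 x 10^5 cells/well, 48-well MEA (16 electrodes/well). Dosing day 0 through DIV 12, full media/compound exchange DIV 5, 9. AxIS adaptive spike detection; AUC over days 5/7/9/12; loss-of-signal vs DMSO.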
# [11] = CCTE_Shafer_MEA_dev_spike_duration_mean: CCTE's Neural Network Formation Assay for Mean Spike Duration, Shafer Lab (AID 2284051);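 further: mean network spike duration pooled as area under curve over DIV 5 to 12 recordings; potency for a decrease in mean network spike duration versus DMSO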
# How it was run: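 Primary rat cortical neurons on 16-electrode MEA wells (PEI-coated, laminin in plating drop), exposed from plating through DIV 12 with compound renewed at DIV 5 and 9. Mean network-spike duration recorded DIV 5, 7, 9, 12; trapezoidal AUC across days, DMSO baseline.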
# [12] = CCTE_Shafer_MEA_dev_network_spike_duration_std: CCTE's Neural Network Formation Assay for Standard Deviation of Network Spike Duration, Shafer Lab (AID 2284052);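 further: hits are decreases in network spike duration SD versus DMSO vehicle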
# How it was run: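 Primary rat cortical neurons on PEI-coated 16-electrode MEA wells, exposed from plating day 0 through day 12 with compound renewed at DIV 5 and 9. Network spike duration SD recorded on days 5, 7, 9, 12, collapsed as trapezoidal AUC; loss-of-signal fit versus DMSO.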
# [13] = CCTE_Shafer_MEA_dev_per_network_spike_spike_number_mean: CCTE's Neural Network Formation Assay for Mean Number of Spikes in a Network Spike, Shafer Lab (AID 2284053);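 further: fitted as decrease in spikes per network spike relative to DMSO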
# How it was run: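 Primary rat cortical neurons on 48-well, 16-electrode MEA plates were exposed from plating to DIV 12, with dosing renewed on DIV 5 and 9. Spikes per network spike (0.05 s peak window) were recorded on DIV 5, 7, 9 and 12 and collapsed as trapezoidal AUC versus DMSO.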
# [14] = CCTE_Shafer_MEA_dev_per_network_spike_spike_percent: CCTE's Neural Network Formation Assay for Percent of Spikes in a Network Spike, Shafer Lab (AID 2284054)
# How it was run: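 Metric: fraction of spikes falling in a 0.05 s window at network-spike peaks. Recordings were made on days 5, 7, 9 and 12 and collapsed by trapezoidal AUC. Cultures were rat cortical neurons on MEA plates, dosed continuously from plating, re-dosed at media changes.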
# [15] = CCTE_Shafer_MEA_dev_AB: CCTE's Alamar Blue Assay for Cytotoxicity in the Neural Network Formation Assay, Shafer Lab (AID 2284083; active means hit-call score of the fitted dose curve at least 0.9, where 1 is the maximum;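 further: twelve days of exposure from plating with re-dosing on DIV 5 and 9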)
# How it was run: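 Primary rat cortical neurons on PEI-coated 48-well MEA plates, 1.5 x 10^5 cells/well in laminin drop; compound exposure from day 0 of plating for twelve days, renewed at medium changes on DIV 5 and 9. Viability read as resazurin reduction by fluorescence, relative to DMSO.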
# [16] = CCTE_Shafer_MEA_dev_mutual_information_norm: CCTE's Neural Network Formation Assay for Mutual Information Normalization, Shafer Lab (AID 2284091);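 further: mutual information between electrodes summarised as area under curve across four recording days; potency is for a decrease in mutual information relative to DMSO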
# How it was run: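 Shared information across electrodes, tracked on days 5, 7, 9 and 12 of network development and collapsed as trapezoidal area under the curve. Rat cortical cultures were treated continuously from plating, with treatment renewed at feeds on DIV 5 and 9; DMSO baseline, negative-direction fit.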
# [17] = CCTE_Shafer_MEA_dev_correlation_coefficient_mean: CCTE's Neural Network Formation Assay for Mean Correlation Coefficient, Shafer Lab (AID 2284093);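 further: well mean pairwise spike train correlation integrated as AUC over recording days 5 to 12; potency fitted for loss of correlation relative to DMSO vehicle wells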
# How it was run: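 Spontaneous activity recorded on days 5, 7, 9 and 12 post-plating; pairwise spike correlations are averaged across active electrodes and collapsed to an area-under-curve. Rat cortical cultures are dosed from plating through 12 days, with compound renewed at media changes.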
# [18] = IUF_NPC1b_proliferation_BrdU_72hr: Leibniz Research Institute for Environmental Medicine (IUF) 72-hour Neural Progenitor Cell Bromodeoxyuridine (BrdU) Proliferation Assay (NPC1b) (AID 2284207)
# How it was run: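 Human fetal cortex-derived (GW 16-19) neural progenitor spheres, 0.25-0.35 mm, one per well in EGF/FGF proliferation medium, exposed to compound for 72 h at 37C, pH 7.2-7.6. BrdU incorporation over the final 16 h read by luminescence ELISA, relative to DMSO.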
# [19] = IUF_NPC1a_proliferation_area_72hr: Leibniz Research Institute for Environmental Medicine (IUF) 72-hour Neural Progenitor Cell Proliferation Area Assay (NPC1a) (AID 2284208)
# How it was run: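 Single 0.25–0.35 mm human fetal neural progenitor spheres in proliferation medium with EGF and FGF, exposed 72 h from plating without renewal at 37C, pH 7.2-7.6. Sphere area growth measured by automated phase-contrast imaging, relative to DMSO.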
# [20] = IUF_NPC1_viability_72hr: Viability Assessment at 72 hours in the Leibniz Research Institute for Environmental Medicine (IUF) Neural Progenitor Cell Proliferation Assay (NPC1) (AID 2284209)
# How it was run: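 Three-day continuous exposure of human neural progenitor spheres under EGF/FGF-driven proliferation; cell viability scored by alamar blue signal versus DMSO.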
# [21] = CCTE_Mundy_HCI_Cortical_Synap_Neur_Matur_NeuriteSpotCountPerNeuriteLength: CCTE's Synaptogenesis and Neurite Maturation Assay in rat cortical cells for Neurite Spot Count per Neurite Length, Mundy Lab (AID 2284210)
# How it was run: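 Synaptophysin spots per unit neurite length, measured by automated imaging of MAP2/synaptophysin/Hoechst-stained neurons. Cultures from rat cortex received chemical at DIV 7 with media change through DIV 12; glial growth arrested by AraC at DIV 5; DMSO baseline.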
# [22] = CCTE_Mundy_HCI_Cortical_Synap_Neur_Matur_BPCount: CCTE's Synaptogenesis and Neurite Maturation Assay in rat cortical cells for Branch Point Count, Mundy Lab (AID 2284211)
# How it was run: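 In this multiplexed morphology assay, cortical cells from rat receive chemicals at DIV 7 and are fixed at DIV 12, then immunostained and imaged; branch points are counted, with DMSO as baseline.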
# [23] = CCTE_Mundy_HCI_Cortical_NOG_NeuriteCount: CCTE's Neurite Outgrowth Assay in rat cortical cells for Neurite Count, Mundy Lab (AID 2284212);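 further: cells fixed about two days after chemical exposure began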
# How it was run: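 Rat cortical primary cells; compound added 2 h post-plating, 1/10 dilution of working solution. Anti-betaIII-tubulin/AF488 ICC; ArrayScan neurite count vs DMSO.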
# [24] = CCTE_Mundy_HCI_Cortical_NOG_NeuriteLength: CCTE's Neurite Outgrowth Assay in rat cortical cells for Neurite Length, Mundy Lab (AID 2284213);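 further: neurites imaged about 48 to 50 h after chemical exposure began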
# How it was run: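 First, rat primary cortical cells were plated and, 2 h later, given test chemical as a 1/10 dilution. Finally, βIII-tubulin immunostaining enabled automated imaging of neurite length.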
# [25] = CCTE_Mundy_HCI_Cortical_Synap_Neur_Matur_NeuriteLength: CCTE's Synaptogenesis and Neurite Maturation Assay in rat cortical cells for Neurite Length, Mundy Lab (AID 2284214)
# How it was run: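 DMSO-normalised neurite length, from high-content imaging of anti-MAP2-stained rat cortical cells fixed at DIV 12. Glia were suppressed with AraC (DIV 5) before chemical exposure from DIV 7.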
structure (smiles),measurement,setting,value
CC(CNC(=S)[S-])NC(=S)[S-].[Zn+2] (stereo not given),outcome,[1],inactive
same,outcome,[2],inactive
same,AC50,[3],17.4 µM (active)
same,AC50,[4],16.8 µM (active)
same,AC50,[5],26.2 µM (active)
same,AC50,[6],9.67 µM (active)
same,AC50,[7],50 µM (active)
same,outcome,[8],inactive
same,AC50,[9],8.44 µM (active)
same,AC50,[10],20.9 µM (active)
same,AC50,[11],8.64 µM (active)
same,AC50,[12],3.38 µM (active)
same,AC50,[13],24.7 µM (active)
same,AC50,[14],91.5 µM (active)
same,AC50,[15],32.2 µM (active)
same,AC50,[16],4.05 µM (active)
same,AC50,[17],19.7 µM (active)
same,AC50,[18],50 µM (active)
same,outcome,[19],inactive
same,outcome,[20],inactive
same,outcome,[21],inactive
same,AC50,[22],50 µM (active)
same,AC50,[23],31.5 µM (active)
same,AC50,[24],27.6 µM (active)
same,AC50,[25],50 µM (active)
